HCV inhibitor = qHTS Assay for Inhibitors of Hepatitis C Virus (HCV) | AID 651820, 2012 | Potency, µM (series often up to 41.8 µM), inactives show at the highest dose activity change, negative = inhibition, actives largely listed as inhibitors | 340,000 compounds, 3.4% hits | Huh7.5.1 HCVcc-Cre infection, luciferase reporter, 44 h; active = well fitted inhibition curve with a large enough effect; inconclusive = small, poorly fitted or top-dose-only effect, or another doubt; inactive = no such curve, though single readings can be large or run the other way; note: potency is the fitted concentration of half-maximal effect; % is set by controls: 0 for no effect and ±100 for the full control effect
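Cells (1,000/well) were plated 4 h before compound, then infected with HCVcc-Cre virus (~0.5 moi). After 44 h further culture, infection was read as luciferase luminescence following a 15 min substrate incubation at room temperature.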
FMDV antiviral = High Throughput Screening for Foot and Mouth Disease Virus Antivirals; Potency, µM (series often up to 57.9 µM), without a hit: top-dose activity change, negative = inhibition, usual class: inhibitors; FMDV antiviral cell-based qHTS; AID 1159524, 2015; 410,000 compounds, 1.2% hits; calls by dose curve; tested in HEK293T cells; note: read-out not given here; potency is the fitted concentration of half-maximal effect; % is set by controls: 0 for no effect and ±100 for the full control effect; nearly all actives have a fitted effect of over 45% in size
Shiga toxin inh = A qHTS for Small Molecule Inhibitors of Shiga Toxin. AID 2315, 2010. inhibition, % at 38.7 µM. 290,000 compounds, 9.2% hits. Vero cells, Shiga toxin protein synthesis inhibition reporter; in the data active = inhibition mostly above about 28%, no sharp cut-off; inactive = mostly below about 43%; note: 0% is about no effect
Marburg entry inh = qHTS for inhibitors of binding or entry into cells for Marburg Virus | Marburg virus pseudotyped entry inhibition, cell reporter | Potency, µM (highest dose often 37.8 µM), without a hit: top-dose activity change, negative = inhibition, actives largely listed as inhibitors | 300,000 compounds, 1.8% hits; calls by dose curve; tested in HEK293 cells; note: potency is the fitted concentration of half-maximal effect; % is set by controls: 0 for no effect and ±100 for the full control effect
CHX counter = Cycloheximide Counterscreen for Small Molecule Inhibitors of Shiga Toxin | max response, % | 300,000 compounds, 12% hits | AID 2314, 2010 | cell reporter, cycloheximide protein synthesis inhibition counterscreen; in the data active = max response mostly above about 13%, no sharp cut-off; inactive = mostly below about 14%; note: read at 38.3 µM for the half of the compounds with a filed dose; 0% is about no effect
Lassa entry inh = qHTS for Inhibitors of binding or entry into cells for Lassa Virus. Lassa virus pseudotype entry inhibition, cell reporter. Potency, µM (series often up to 37.9 µM), for inactives: top-dose activity change, negative = inhibition, usual class: inhibitors. 300,000 compounds, 1.2% hits; calls by dose curve; tested in HEK293 cells; note: potency is the fitted concentration of half-maximal effect; % is set by controls: 0 for no effect and ±100 for the full control effect; nearly all actives have a fitted effect of over 50% in size
Starred values were filed as active, the others as inactive; ? = inconclusive; nt = no result given; + = active, no number; [ ] = another dose, or the depositor's remark. A selection: hits, their analogues and other compounds. The true share with any hit is near 13%.

SMILES	HCV inhibitor	FMDV antiviral	Shiga toxin inh	Marburg entry inh	CHX counter	Lassa entry inh
CC1=C(C(=O)Nc2cc(C(=O)N3CCN(c4cccc(C)c4C)CC3)ccc2C)SCCO1	11µM*	-9%	-6	nt	-8	nt
Cc1c(C(=O)NCc2ccccn2)sc2nc(-c3ccccc3)cn12	?	19%	20*	nt	29*	nt
CCc1c(C)[nH]c2ccc(C)cc2c1=O	-8%	28%	45*	?	22*	?
COc1cc2c(C(=O)N3CCN(c4ccccc4C)CC3)c(C)oc2cc1Br	11µM*	?	-14	-4%	2	-3%
COc1ccccc1-c1cc(C(=O)N2CCCC2)no1	?	14%	84*	?	34*	-27%[46.1 µM]
CS(=O)(=O)c1ncc(Cl)c(C(=O)Nc2c(C(=O)Nc3ccccc3)oc3ccccc23)n1	nt	28µM*	nt	-24%[46.1 µM]	nt	0%[46.1 µM]
CCOc1ccc(/C=C/C(=O)c2ccc(-c3ccccc3)cc2)cc1	29%	-8%	13	?	2	13%
CCc1c(C)nc2cc(-c3ccccc3)[nH]n2c1=O	7%	-5%	35*	-10%[46.1 µM]	34*	-25%[46.1 µM]
O=C(NNC(=S)Nc1ccccc1)c1ccco1	16%	26%	19	?	12	6%
COc1ccc(S(=O)(=O)N2CCCCC2)cc1NCC(=O)Nc1ccc(C)cc1	?	-29%	7	-2%[46.1 µM]	13	?
CC(=O)N(Cc1cc2c(C)cc(C)cc2[nH]c1=O)C1CCCCC1	-21%	-19%	13	?	-6	-22%
O=C(Nc1ccc(Cl)cc1F)c1ccccc1Br	-10%	5%	130*	?	63*	?
CC(Oc1ccc(Cl)cc1Cl)C(=O)NNC(=O)c1ccncc1 (centres undefined)	3%	11%	nt	6%	nt	5%[46.1 µM]
Nc1ccc2nc(SCc3cccc(F)c3)sc2c1	-5%	3%	152*	?	42*	?
CC(=O)Nc1ccc(N/C=C/C(=O)c2ccco2)cc1	-1%	26%	76*	5%	59*	-9%
CCOC(=O)C1=NN(c2ccccc2)C2(S1)SC(C(C)=O)=C(C)N2c1ccccc1 (centres undefined)	?	?	-12	?	9	?
Cc1cc2c(cc1C)NC1(C(=O)Nc3ccccc31)C1=C(CC(C)(C)CC1=O)N2 (centres undefined)	-7%	-10%	23	?	20	-2%
S=C(NCc1ccc(Cl)cc1)Nc1ccncc1	6.3µM*	6%	-31	nt	-2	nt
CCCNC(=O)Nc1ccc(NC(C)=O)cc1	12%	1%	-3	nt	-4	nt
O=C(CSc1nnc(-c2ccccc2O)o1)N1CCc2ccccc2C1	?	3%	-7	16%	-2	-5%
C/C(=N\NC(=O)CC1(C)OCCO1)c1cccs1	18%	?	16	6%	1	10%
CCc1c(C)nc2c(-c3ccccc3)c(-c3ccccc3)[nH]n2c1=O	-20%	0%	4	nt	1	nt
CN(C)/C=C/C(=O)c1ccc(Br)s1	-7%	-8%	54*	15%[46.1 µM]	21*	-1%[46.1 µM]
CCCCOc1ncnc2c1[nH]c1ccccc12	4.5µM*	?	37*	?	22*	-11%
COc1ccc(C)cc1NC(=O)c1sc2ncnc(N3CCN(c4ccccn4)CC3)c2c1C	1.4µM*	-24%	15	6%[46.1 µM]	-2	nt
SMILES	HCV inhibitor	FMDV antiviral	Shiga toxin inh	Marburg entry inh	CHX counter	Lassa entry inh
CCC(=O)NC(c1ccc(C)cc1)c1cc([N+](=O)[O-])c2cccnc2c1O (centres undefined)	?	?	-6	?	1	?
Brc1ccc(CSc2nnc(-c3cccnc3)o2)cc1	0%	-12%	7	8%[46.1 µM]	-2	11%[46.1 µM]
COCC(=O)Nc1sc2c(c1C(=O)OC)CCC(C)C2 (centres undefined)	7.1µM*	7%	37	-1%	12*	16%
COc1ccc(C(=O)C(CCC(CNC(C)(C)C)C(=O)c2ccc(OC)cc2)CNC(C)(C)C)cc1 (centres undefined)	?	?	-13	2.1µM*	-5	4µM*
O=C(CC(Nc1ccccc1Cl)C(=O)OCC(=O)c1cccs1)c1ccccc1 (centres undefined)	-1%	16%	69*	5%	53*	9%
COc1ccc(S(=O)(=O)N2CCCCCC2)cc1C(=O)N(C)Cc1ccc(Cl)cc1Cl	11µM*	0%	nt	?	nt	?
N#Cc1ccc(-c2cccs2)nc1SCC(=O)Nc1cccc(C(F)(F)F)c1	nt	4%	nt	?	nt	-11%[46.1 µM]
CCOC(=O)N/N=C/c1cc(C)n(-c2ccccc2)c1C	?	77%	71*	1%	35*	-22%
CC(C)C[C@H](NC(=O)c1nc[nH]c1C(=O)N1CCC(C)CC1)C(=O)OCc1ccccc1	15%	-20%	-5	nt	-2	nt
O=C(/C=C/c1ccc(Br)cc1)c1ccc(NC(=O)c2ccco2)cc1	?	4%	14	?	27*	-5%
CCCc1nnc(NC(=O)c2ccc(S(=O)(=O)N(C)c3ccccc3OC)cc2)s1	4%	?	nt	0%	nt	-6%
O=C(c1ccc(COc2ccc(Br)cc2)o1)N1N=C(C(F)F)CC1(O)C(F)F (centres undefined)	?	25µM*	-1	?	-3	-56%
CCCCc1ccc(NC(=O)COCC)cc1	19%	69%	44*	?	50*	1%
CCOC(=O)CSc1nc(C)nc2c1sc1nc(C)c(C(C)=O)c(-c3ccc(OC)cc3)c12	7%	0%	-11	4%	-1	?
CCc1cccc(CC)c1N(COC)C(=O)Cn1nnc2ccccc21	-10%	10%	-4	-8%	-1	0%
Fc1cccc(Cl)c1CN1CCN(c2nc3ccccc3s2)CC1	2%	-10%	159*	?	53*	?
COc1ccccc1C(=O)C1CCCN(C(=O)Nc2ccccc2F)C1 (centres undefined)	-10%	9%	73*	?	28*	-9%[46.1 µM]
CCOC(=O)Cn1nc(/C=C/c2ccc(C)cc2)ccc1=O	0%	-21%	28	?	8	0%
COc1ccc(-n2cnc3cc(NC(=O)c4ccco4)ccc32)cc1	-26%	27%	-10	2%	21	-10%
O=C(Nc1ccc(N2CCN(C(=O)c3cccs3)CC2)cc1)c1cccc(F)c1	-21%	1%	17	?	1	-17%[46.1 µM]
COc1ccc(/C=C/C(=O)c2ccc3c(c2)OCO3)c(OC)c1	-11%	25%	61*	-34%	59*	?
